Measurements reported in the supplement of paper PMC6897291.

Columns and labels:
U-2932 [1] = experiment: growth inhibition by drug alone (1 - RLU/untreated control) (fraction); higher = stronger inhibition; conditions: 177Lu-lilotomab satetraxetan 0 ug/ml
Summary of the method: (§1)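 Compound doses on the pre-printed Selleck Cambridge Cancer Compound library plates were 10/100 nM for RIVA cells and 10/1,000 nM for U-2932 cells, seeded at 3,000 cells/well. Before seeding, cells were washed after 18 h with or without a radiolabelled anti-CD37 antibody conjugate (~600 MBq/mg; 0.5 µg/ml RIVA, 1 µg/ml U-2932). Growth inhibition was derived from RealTime-Glo luminescence relative to untreated no-drug control wells. Readings were taken daily starting on day 3, each after 1 h at 37°C, and each well's RLU was divided by the mean of 48 such wells per plate and subtracted from 1.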

U-2932 [2] = experiment: growth inhibition by drug plus 177Lu-lilotomab satetraxetan (1 - RLU/untreated control) (fraction); higher = stronger inhibition; conditions: 177Lu-lilotomab satetraxetan 1 ug/ml
Summary of the method: as §1

RIVA = experiment: growth inhibition by drug alone (1 - RLU/untreated control) (fraction); higher = stronger inhibition; conditions: 177Lu-lilotomab satetraxetan 0 ug/ml
Summary of the method: as §1

O=P1(N(CCCl)CCCl)NCCCO1 (stereo not given) [Cyclophosphamide monohydrate]
growth inhibition by drug alone (U-2932 [1]; 10 nM, time (day): 3): -0.0368
growth inhibition by drug alone (U-2932 [1]; 10 nM, time (day): 4): -0.0191
growth inhibition by drug alone (U-2932 [1]; 10 nM, time (day): 5): -0.0185
growth inhibition by drug alone (U-2932 [1]; 10 nM, time (day): 6): 0.00793
growth inhibition by drug alone (U-2932 [1]; 1000 nM, time (day): 3): -0.0419
growth inhibition by drug alone (U-2932 [1]; 1000 nM, time (day): 4): -0.0135
growth inhibition by drug alone (U-2932 [1]; 1000 nM, time (day): 5): -0.0461
growth inhibition by drug alone (U-2932 [1]; 1000 nM, time (day): 6): -0.0745
growth inhibition by drug plus 177Lu-lilotomab satetraxetan (U-2932 [2]; 10 nM, time (day): 3): -0.0289
growth inhibition by drug plus 177Lu-lilotomab satetraxetan (U-2932 [2]; 10 nM, time (day): 4): -0.00591
growth inhibition by drug plus 177Lu-lilotomab satetraxetan (U-2932 [2]; 10 nM, time (day): 5): 0.0126
growth inhibition by drug plus 177Lu-lilotomab satetraxetan (U-2932 [2]; 10 nM, time (day): 6): 0.184
growth inhibition by drug plus 177Lu-lilotomab satetraxetan (U-2932 [2]; 1000 nM, time (day): 3): -0.0442
growth inhibition by drug plus 177Lu-lilotomab satetraxetan (U-2932 [2]; 1000 nM, time (day): 4): 0.00578
growth inhibition by drug plus 177Lu-lilotomab satetraxetan (U-2932 [2]; 1000 nM, time (day): 5): 0.00582
growth inhibition by drug plus 177Lu-lilotomab satetraxetan (U-2932 [2]; 1000 nM, time (day): 6): 0.0795

O=C(Oc1ccc([N+](=O)[O-])cc1)N1CCC(C(O)(c2ccc3c(c2)OCO3)c2ccc3c(c2)OCO3)CC1
growth inhibition by drug plus 177Lu-lilotomab satetraxetan (U-2932 [2]; 10 nM, time (day): 3): -0.0245
growth inhibition by drug plus 177Lu-lilotomab satetraxetan (U-2932 [2]; 10 nM, time (day): 4): 0.00325
growth inhibition by drug plus 177Lu-lilotomab satetraxetan (U-2932 [2]; 10 nM, time (day): 5): 0.0178
growth inhibition by drug plus 177Lu-lilotomab satetraxetan (U-2932 [2]; 10 nM, time (day): 6): 0.11
growth inhibition by drug plus 177Lu-lilotomab satetraxetan (U-2932 [2]; 1000 nM, time (day): 3): -0.0484
growth inhibition by drug plus 177Lu-lilotomab satetraxetan (U-2932 [2]; 1000 nM, time (day): 4): 0.0258
growth inhibition by drug plus 177Lu-lilotomab satetraxetan (U-2932 [2]; 1000 nM, time (day): 5): 0.0163
growth inhibition by drug plus 177Lu-lilotomab satetraxetan (U-2932 [2]; 1000 nM, time (day): 6): 0.077

N.N.[Cl][Pt][Cl] [Cisplatin]
growth inhibition by drug alone (RIVA; 10 nM, time (day): 3): -0.00407
growth inhibition by drug alone (RIVA; 10 nM, time (day): 4): -0.0943
growth inhibition by drug alone (RIVA; 10 nM, time (day): 5): -0.0938
growth inhibition by drug alone (RIVA; 10 nM, time (day): 6): -0.114
growth inhibition by drug alone (RIVA; 100 nM, time (day): 3): 0.0654
growth inhibition by drug alone (RIVA; 100 nM, time (day): 4): -0.0804
growth inhibition by drug alone (RIVA; 100 nM, time (day): 5): -0.0914
growth inhibition by drug alone (RIVA; 100 nM, time (day): 6): -0.104
growth inhibition by drug plus 177Lu-lilotomab satetraxetan (U-2932 [2]; 10 nM, time (day): 3): 0.000302
growth inhibition by drug plus 177Lu-lilotomab satetraxetan (U-2932 [2]; 10 nM, time (day): 4): 0.0521
growth inhibition by drug plus 177Lu-lilotomab satetraxetan (U-2932 [2]; 10 nM, time (day): 5): 0.0625
growth inhibition by drug plus 177Lu-lilotomab satetraxetan (U-2932 [2]; 10 nM, time (day): 6): 0.172
growth inhibition by drug plus 177Lu-lilotomab satetraxetan (U-2932 [2]; 1000 nM, time (day): 3): -0.00976
growth inhibition by drug plus 177Lu-lilotomab satetraxetan (U-2932 [2]; 1000 nM, time (day): 4): 0.0376
growth inhibition by drug plus 177Lu-lilotomab satetraxetan (U-2932 [2]; 1000 nM, time (day): 5): 0.065
growth inhibition by drug plus 177Lu-lilotomab satetraxetan (U-2932 [2]; 1000 nM, time (day): 6): 0.206
